# Test results published in PubChem BioAssay.
# Several values for one entry are separate records, joined by “and”; a condition that tells them apart may be missing. Identical values can stand only once. Activity calls are given as the source filed them. Unless noted, no stated cut-off is given here; in the data, active means inhibition above about 80%; inactive means the rest.
# Experiments:
# [1] = compounds altering viability of human ES cells (AID 493140; call rule not given here;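 further: cells exposed to compounds for four days before counting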); conditions: human embryonic stem cell survival screen; stronger effect = higher value
# [2] = P. berghei load reduction in hepatocytes – cell-based, HepG2, luciferase luminescence, HepG2 viability, primary screen (AID 624349; in the data active means parasite load remaining mostly below about 12%, no sharp cut-off; inactive means mostly above about 10%;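 further: 100% = mean of DMSO negative control wells on the same plate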); conditions: P. berghei liver stage in HepG2, luciferase luminescence, concentration not given here; parasite load remaining: stronger effect = lower value; viability: measured here: HepG2 viability without parasites
# [3] = viability loss with induced miR-34 in A549 – imaging, A549 dox-inducible miR-34, nuclei and caspase counts, primary screen (AID 1347080;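 active means compounds whose cell count with miR-34 switched on is under 0.7 times the count with it off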); conditions: A549 miR-34 inducible, Hoechst nuclei count, 48 h
# [4] = MELAS cybrid and Rieske KO viability enhancers – cell-based, MELAS cybrids, Rieske KO mouse fibroblasts, CellTiter-Glo, primary screen (AID 1508586;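 active means mean z-score across replicates of 1.96 or higher in either the MELAS or the Rieske mutant cell line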;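 further: z relative to plate mean and SD of compound and empty wells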); conditions: low glucose
# [5] = growth inhibition, single agent or in combination, cell-based, chromothripsis tumors, cisplatin or BGB combos (AID 1671449); conditions: LFS_MB_P medulloblastoma cells;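 further: cells exposed for 96 hours; 0% = vehicle DMSO and 100% = killing by high DMSO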
# [6] = growth inhibition, single agent and combos, cell-based, chromothripsis tumors, cisplatin or BGB combos (AID 1671450); conditions: HDN33 neuroblastoma cells, stronger effect = higher value;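 further: cells exposed to compound for four days; 0% = vehicle DMSO and 100% = cell killing by high DMSO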
# [7] = growth inhibition, single agents and combos, ICB984, cell-based, cisplatin or BGB combos, synergistic combos for chromothripsis tumors (AID 1671451; call rule not given here;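 further: cells exposed for 96 hours before readout; 0% = vehicle DMSO and 100% = killing by high DMSO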); conditions: ICB984 medulloblastoma cells, drug combinations, stronger effect = higher value
# [8] = growth inhibition, single agents and combos, LFS_MB_1R, cell-based, cisplatin or BGB combos, synergistic combos for chromothripsis tumors (AID 1671452); conditions: LFS_MB_1R medulloblastoma cells, stronger effect = higher value;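 further: cells exposed for 96 hours before readout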
# [9] = growth inhibition, single agents and combos, HTB85, cell-based, BGB or cisplatin IC20 combos, synergistic combos for chromothripsis tumors (AID 1671453); conditions: HTB85 osteosarcoma cells, drug combinations, stronger effect = higher value;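 further: cells exposed for 96 hours before readout; 0% = vehicle DMSO and 100% = high DMSO killing control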
# [10] = growth inhibition, single agents and combos, CRL2098, cell-based, BGB or cisplatin IC20 combos, synergistic combos for chromothripsis tumors (AID 1671454); conditions: CRL2098 osteosarcoma cells, drug combinations, stronger effect = higher value;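 further: cells exposed for 96 h before readout; 0% = vehicle DMSO and 100% = killing by high DMSO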
# [11] = growth inhibition, single agents and combos, HD-MB03, cell-based, BGB or cisplatin IC20 combos, synergistic combos for chromothripsis tumors (AID 1671455; in the data active means inhibition above about 83%;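 further: 0% = vehicle DMSO and 100% = high DMSO as cytotoxic control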); conditions: HD-MB03 medulloblastoma cells, stronger effect = higher value
# [12] = growth inhibition, single agents and combos, UWB1.289, cell-based, BGB or cisplatin combos, synergistic combos for chromothripsis tumors (AID 1671456); conditions: UWB1.289 ovarian carcinoma cells, stronger effect = higher value;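 further: cells exposed to compound for four days; 0% = vehicle DMSO and 100% = killing by high DMSO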
# [13] = growth inhibition, single agents and combos, LFS_MB_2R, cell-based, cisplatin combos, synergistic combos for chromothripsis tumors (AID 1671457); conditions: LFS_MB_2R medulloblastoma cells, stronger effect = higher value;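 further: cells exposed to compound for four days before readout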
# [14] = growth inhibition, MDA-MB-436, cell-based, BGB or cisplatin combos, synergistic combos for chromothripsis tumors (AID 1671458; call rule not given here;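 further: cells exposed for 96 hours; 0% = vehicle DMSO and 100% = killing by high DMSO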); conditions: MDA-MB-436 breast carcinoma growth inhibition, drug combinations, stronger effect = higher value
# [15] = UWB1.289_BRCA1 ovarian cancer growth, cell-based, BGB or cisplatin combinations (AID 1671459); conditions: UWB1.289 BRCA1 ovarian carcinoma, drug combinations, stronger effect = higher value
# [16] = drug combination toxicity in non-malignant astrocytes – cell-based, BGB or cisplatin IC20 combos, cytotoxicity control for chromothriptic childhood tumor combination screen (AID 1671460); conditions: Human astrocytes, viability inhibition, drug combinations, at 0.5 µM, stronger effect = higher value;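 further: cells exposed to compounds for 96 hours before viability readout; 0% = vehicle and 100% = killing control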
# [17] = BT084 cell growth, single and combined drugs, ICGC_MB145, cisplatin and BGB IC40 combos (AID 1671461); conditions: BT084 medulloblastoma cells, drug combinations, stronger effect = higher value;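 further: cells exposed to drugs for 96 hours; 0% = vehicle DMSO and 100% = high DMSO full killing control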
# [18] = RCMB18 cell growth, single agent and combined, cisplatin and BGB IC40 combos (AID 1671462); conditions: RCMB18 medulloblastoma cells, stronger effect = higher value;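 further: cells exposed to compound for four days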
# [19] = CRL1545 cell growth, single agent and combined, cisplatin and BGB IC20 combos (AID 1671464); conditions: CRL1545 osteosarcoma cells, stronger effect = higher value;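 further: cells exposed to compound for 96 hours before readout; 0% = vehicle DMSO and 100% = high DMSO killing control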
# [20] = stronger effect = lower value, cell number ratio, induced over uninduced
# [21] = measured here: relative caspase fold change +Dox/-Dox
# [22] = measured here: total cells with miR-34 induction, stronger effect = lower value
# [23] = measured here: total cells without miR-34 induction
# [24] = MELAS cybrid survival, CellTiter-Glo 48 h, stronger effect = higher value
# [25] = Rieske KO mouse fibroblast survival, CellTiter-Glo 72 h
# [26] = measured here: combination with BGB IC40, at 0.05 µM
# [27] = measured here: with BGB IC20 combination, at 0.5 µM
# [28] = measured here: with cisplatin IC20 combination, at 0.5 µM
# [29] = measured here: combination with cisplatin, at 0.5 µM
# [30] = measured here: combination with cisplatin, at 5 µM
smiles,measurement,setting,value
CCCCC[C@H](O)/C=C/[C@@H]1[C@@H](C/C=C\CCCC(=O)O)[C@@H](O)C[C@H]1O (tested in a mixture with another compound),survival,[1],6.75 (inactive)
same,parasite load remaining,[2],74.8% (inactive) and 88.7% (inactive)
same,viability,[2],111% and 88.8%
same,fold change,[3]; [20],0.919 (inactive)
same,fold change,[3]; [21],1.17
same,cell count,[3]; [22],8520
same,cell count,[3]; [23],9270
same,z-score,[4]; [24],-0.0339 (inactive)
same,z-score,[4]; [25],-1.21
O=c1ccn(C2OC(CO)C(O)C2O)c(=O)[nH]1 (stereo unspecified),fold change,[3]; [20],0.86 (inactive)
same,fold change,[3]; [21],0.784
same,cell count,[3]; [22],8240
same,cell count,[3]; [23],9580
same,z-score,[4]; [24],-0.15 (inactive)
same,z-score,[4]; [25],0.496
same,inhibition,"[5]; at 0.5 µM, stronger effect = higher value",-8.26% (inactive) and 22% (inactive)
same,inhibition,"[5]; measured here: combination with BGB IC20, at 0.005 µM",10.5% and -21.6%
same,inhibition,"[5]; measured here: combination with BGB IC40, at 0.005 µM",8.95% and -30.9%
same,inhibition,[5]; [26],17.3% and -34.8%
same,inhibition,"[5]; measured here: combination with cisplatin, at 0.5 µM, stronger effect = higher value",37.5% and 6.75%
same,inhibition,"[5]; measured here: combination with cisplatin, at 5 µM, stronger effect = higher value",-10.3% and -15.6%
same,inhibition,"[6]; BGB combo, at 5 µM",17.7% and -13.8%
same,inhibition,[6]; at 0.5 µM,23.7% (inactive) and 2.11% (inactive)
same,inhibition,"[6]; cisplatin combo, at 5 µM",22% and -0.337%
same,inhibition,[6]; [27],17.2% and -17.5%
same,inhibition,[6]; [28],35.5% and -0.199%
same,inhibition,"[6]; single agent, at 5 µM",18.6% and -37.8%
same,inhibition,"[7]; BGB IC20 combo, at 0.005 µM",12.4% and 14.9%
same,inhibition,"[7]; BGB IC40 combo, at 0.005 µM",6.25% and -39.4%
same,inhibition,"[7]; BGB IC40 combo, at 0.05 µM",-7.22% and -39.4%
same,inhibition,[7]; at 0.5 µM,-8.08% (inactive) and -24.1% (inactive)
same,inhibition,"[7]; cisplatin combo, at 0.05 µM",-11.1% and -43.3%
same,inhibition,"[7]; cisplatin combo, at 0.5 µM",4.25% and -24.8%
same,inhibition,"[7]; cisplatin combo, at 5 µM",-7.38% and -52.9%
same,inhibition,"[7]; measured here: 5 uM single agent, at 5 µM",7.59% and -39.4%
same,inhibition,[8]; at 0.5 µM,-5.2% (inactive) and -14.4% (inactive)
same,inhibition,[8]; [26],-12.7% and -13.9%
same,inhibition,[8]; [29],-10% and 2.17%
same,inhibition,[8]; [30],-46% and -44.9%
same,inhibition,[9]; at 0.5 µM,10.7% (inactive) and -20.8% (inactive)
same,inhibition,"[9]; measured here: with BGB IC20, at 0.5 µM",10.2% and -46.4%
same,inhibition,"[9]; measured here: with BGB IC20, at 5 µM",15% and -44.4%
same,inhibition,"[9]; measured here: with cisplatin IC20, at 0.5 µM",7.75% and -5.03%
same,inhibition,"[9]; measured here: with cisplatin IC20, at 5 µM",1.8% and -45.1%
same,inhibition,"[9]; single agent, at 5 µM",13% and -28.4%
same,inhibition,[10]; at 0.5 µM,9.28% (inactive) and -75.8% (inactive)
same,inhibition,"[10]; measured here: combination with BGB at IC20, at 0.5 µM",0.692% and -94%
same,inhibition,"[10]; measured here: combination with cisplatin at IC20, at 0.5 µM",13.9% and -68.3%
same,inhibition,[11]; at 0.5 µM,6.18% (inactive) and -13.5% (inactive)
same,inhibition,"[11]; measured here: combo with BGB at IC20, at 0.5 µM",2.23% and -12.6%
same,inhibition,"[11]; measured here: combo with cisplatin at IC20, at 0.5 µM",13.4% and -11.6%
same,inhibition,[12]; at 0.5 µM,16.3% (inactive) and -6.23% (inactive)
same,inhibition,"[12]; measured here: inhibition with BGB combination, at 0.05 µM",-2.12% and -33.8%
same,inhibition,"[12]; measured here: inhibition with cisplatin combination, at 0.05 µM",36.9% and -21.3%
same,inhibition,[13]; at 0.5 µM,6.19% (inactive) and -21.5% (inactive)
same,inhibition,[13]; [29],9.72% and -11.9%
same,inhibition,[13]; [30],14.1% and -81.5%
same,inhibition,[14]; at 0.5 µM,10.4% (inactive) and -39.6% (inactive)
same,inhibition,"[14]; measured here: BGB combination, at 0.5 µM",7.3% and -43.2%
same,inhibition,"[14]; measured here: BGB combination, at 5 µM",8.01% and -19.5%
same,inhibition,"[14]; measured here: cisplatin combination, at 0.5 µM",12.2% and -58.5%
same,inhibition,"[14]; measured here: cisplatin combination, at 5 µM",2.73% and -39.8%
same,inhibition,"[15]; BGB combination, concentration series, at 5 µM",8.48% and -29.5%
same,inhibition,[15]; at 0.5 µM,10.7% (inactive) and -14.6% (inactive)
same,inhibition,"[15]; cisplatin combination, concentration series, at 5 µM",-14.1% and -9.02%
same,inhibition,[16],8.08% (inactive) and -8.91% (inactive)
same,inhibition,[16]; measured here: combo with BGB IC20,10.4% and -14.8%
same,inhibition,[16]; measured here: combo with cisplatin IC20,12.5% and -5.12%
same,inhibition,[17]; at 0.5 µM,5.91% (inactive) and -28.7% (inactive)
same,inhibition,"[17]; cisplatin combination, at 0.5 µM",-2.3% and -6.58%
same,inhibition,"[17]; cisplatin combination, at 5 µM",-4.68% and -1.56%
same,inhibition,"[17]; measured here: BGB IC40 combination 0.05 uM, at 0.05 µM",39.8% and -13.1%
same,inhibition,"[17]; single agent, at 5 µM",-4.18% and -25.9%
same,inhibition,[18]; at 0.5 µM,11% (inactive) and -17.5% (inactive)
same,inhibition,"[18]; cisplatin combo, at 5 µM",10.7% and -4.43%
same,inhibition,"[18]; measured here: BGB IC40 combination, at 0.05 µM",15.8% and -34.3%
same,inhibition,[18]; [29],22.8% and -4.28%
same,inhibition,"[18]; single agent, at 5 µM",-1.69% and -19.5%
same,inhibition,[19]; at 0.5 µM,11.7% (inactive) and -2.83% (inactive)
same,inhibition,[19]; [27],-2.36% and -19.1%
same,inhibition,[19]; [28],17.5% and 3.15%
same,inhibition,"[19]; single agent, at 0.05 µM",32.6% and -48.2%
same,inhibition,"[19]; single agent, at 5 µM",-21.6% and -1.48%
Nc1nc(=S)c2ncn([C@@H]3O[C@H](CO)[C@@H](O)[C@H]3O)c2[nH]1,survival,[1],1.25 (inactive)
same,parasite load remaining,[2],64.1% (inactive) and 72.9% (inactive)
same,viability,[2],36.6% and 69.4%
same,fold change,[3]; [20],1.04 (inactive)
same,fold change,[3]; [21],1.52
same,cell count,[3]; [22],2980
same,cell count,[3]; [23],2870
same,z-score,[4]; [24],3.35 (active)
same,z-score,[4]; [25],-0.524
CN[C@@H]1[C@H](O[C@H]2[C@H](O[C@@H]3[C@@H](O)[C@H](O)[C@@H](N=C(N)N)[C@H](O)[C@H]3N=C(N)N)O[C@@H](C)[C@]2(O)CO)O[C@@H](CO)[C@H](O)[C@H]1O,survival,[1],13.1 (inactive)
same,parasite load remaining,[2],58.9% (inactive) and 103% (inactive)
same,viability,[2],51% and 87.7%
same,fold change,[3]; [20],0.925 (inactive)
same,fold change,[3]; [21],1.1
same,cell count,[3]; [22],9160
same,cell count,[3]; [23],9910
same,z-score,[4]; [24],-0.905 (inactive)
same,z-score,[4]; [25],-0.0139
